Shown are actives, neighbours in structure and some others; about 3.7% of the full set was active somewhere.
TIM10 inh = growth inhibitors of TIM10 yeast strain; S. cerevisiae TIM10 strain growth, BacTiter-Glo luminescence, 24 h; inhibition, % at 10 µM; 330,000 compounds, 1.4% hits; AID 463195;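 active = inhibition of 40% or more at the single tested concentration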;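 note: wild-type TIM10 isogenic control strain grown at permissive 25 °C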
V-ATPase pH = regulators of yeast V-ATPase proton transport | S. cerevisiae, pHLuorin cytosolic pH fluorescence | response, % at 10 µM | 350,000 compounds, 0.37% hits | AID 504577; in the data active = response mostly above about 7.3%, no sharp cut-off; inactive = mostly below about 5.4%; note: actives read high
PfHsp90 yeast 2 = reduces growth (ATP signal) of yeast expressing P. falciparum Hsp90 | inhibition, % at 9.4 µM | 310,000 compounds, 0.32% hits | S. cerevisiae expressing PfHsp90, BacTiter-Glo ATP, 48 h; yeast lacking PDR1 and PDR3 efflux regulators;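 active = every replicate shows inhibition above about 80%, whatever the replicate mean, limit read from the data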
tim10-1 inh = tim10-1 yeast growth inhibition. 330,000 compounds, 2.2% hits. inhibition, % at 20 µM. S. cerevisiae tim10-1 ts strain growth, BacTiter-Glo, 24 h;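 active = inhibition of at least 40%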;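 note: mutant grown at 25 °C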
tim23-1 inh = tim23-1 yeast growth inhibition | inhibition, % at 20 µM | S. cerevisiae tim23-1 growth, BacTiter-Glo luminescence, 24 h | 330,000 compounds, 1.3% hits;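 active = growth inhibition of the mutant yeast at or above 50%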;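 note: temperature-sensitive mutant grown at 25 °C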
tim10-1 confirm = tim10-1 yeast growth inhibition, confirmed | S. cerevisiae tim10-1 ts strain growth, BacTiter-Glo, 24 h | shares compounds with tim10-1 inh | 7,400 compounds, 56% hits | inhibition, % at 20 µM | AID 463213;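 active = inhibition of yeast growth at or above a set limit in either of two repeat tests at 20 µM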;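 note: tim10-1 mutant grown at permissive 25 °C to find synthetic lethal compounds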
Of the large screens only hits and unclear results are named; the others gave an inactive call (follow-up assays come after a bar, where shown).

CCOc1ccc(OCCC(=O)OCC(=O)Nc2cc(OCC)c(N3CCOCC3)cc2OCC)cc1	tim10-1 inh 45.7 | tim10-1 confirm inactive
CCOC(=O)c1c(NC(=O)CN2C(=O)NC(C)(c3ccc(OC(F)F)cc3)C2=O)sc(C)c1C (stereo unspecified)	tim10-1 inh 43 | tim10-1 confirm inactive
COc1ccc(C2CC(c3ccccc3O)=NN2c2ccccc2)cc1 (stereo unspecified)	none
CCN1C(=O)[C@H]2[C@@H](c3ccc(C(F)(F)F)cc3)N[C@]3(CCCN(Cc4ccc(OC)cc4)C3=O)[C@H]2C1=O	none (no result: TIM10 inh, PfHsp90 yeast 2, tim10-1 inh, tim23-1 inh)
CCOc1ccccc1NC(C)C(=O)Nc1cc(C(F)(F)F)ccc1N1CCOCC1 (stereo unspecified)	tim10-1 inh 40 | tim10-1 confirm inactive
O=C(NC1CCCCCC1)c1ccc[nH]c1=S	tim10-1 inh 44 | tim10-1 confirm inactive
COc1cccc(-c2ccc3c(c2)O[C@@H](CN(C)Cc2cncnc2)[C@@H](C)CN([C@H](C)CO)S3(=O)=O)c1	none (no result: TIM10 inh, PfHsp90 yeast 2, tim10-1 inh, tim23-1 inh)
Cc1ccc(-c2ccc(CN3C(C)C(=O)N(Cc4cn(CC5CCCCC5)nn4)CCS3(=O)=O)cc2)cc1 (stereo unspecified)	none (no result: TIM10 inh, PfHsp90 yeast 2, tim10-1 inh, tim23-1 inh)
O=C(Nc1ccccc1)C1CC2CCC1C2 (stereo unspecified)	none
CCN(CC(=O)NC1CC1)S(=O)(=O)c1ccc(OC)cc1	none
O=C1C2C3C=CC(CC3)C2C(=O)N1/N=C/c1ccccc1O (stereo unspecified)	none
CC1CCc2c(sc(/N=C/N(C)C)c2C#N)C1 (stereo unspecified)	none
COc1ccc(CNC(=O)CSCc2cnn(-c3ccccc3)c2-n2cccc2)cc1	tim10-1 inh 44 (no result: PfHsp90 yeast 2) | tim10-1 confirm inactive
Cc1ccc(/C=C(\C#N)c2nn(-c3ccccc3)c(N)c2C#N)cc1	tim10-1 inh 40 | tim10-1 confirm inactive
COc1ccc2cc3cc(C(=O)N4CCN(c5ccccc5)CC4)oc3nc2c1	none (no result: PfHsp90 yeast 2)
Cc1ccc(NC(=O)CSCC(=O)Nc2nnc(C3CC3)s2)cc1	none (no result: PfHsp90 yeast 2)
C=C(C)CSc1nncn1/N=C/c1ccc(OC)cc1	tim10-1 inh 43 | tim10-1 confirm 32
COc1cc(/C=C(/C#N)c2ccccc2)ccc1Oc1ccc([N+](=O)[O-])cn1	none (no result: PfHsp90 yeast 2)
O=C(Nc1ccc(Oc2cccnc2)cc1)C1CCN(Cc2cc(Cl)ccc2O)CC1	tim10-1 inh 49 | tim10-1 confirm inactive
O=c1c2[nH]c3ccc(F)cc3c2nc2n1CCCS2	tim10-1 inh 41 | tim10-1 confirm inactive
CCc1cc2c(COC(=O)c3cccc(NS(C)(=O)=O)c3)cc(=O)oc2cc1O	none
CCOc1ccccc1NC(=O)CSc1ccc(-c2sc(C)nc2C)nn1	none
Cn1c(SCC(=O)Nc2cccc(F)c2)nc2c(c1=O)SCC2	none
O=C(Oc1ccccc1O)c1cccc2ccccc12	tim10-1 inh 47.4 (no result: V-ATPase pH, PfHsp90 yeast 2) | tim10-1 confirm 33.7
CC1=C/C(=C/N(C)C)C(=O)O1	none
COc1cccc(NC(=O)Nc2ccncc2)c1	none
COc1cccc(CNC(=O)CCCn2nc(C)c3c(C)n(-c4ccc(C)cc4)nc3c2=O)c1OC	tim10-1 inh 45 | tim10-1 confirm inactive
Cc1nc(CN2CCN(S(=O)(=O)c3c(Cl)cc(Br)cc3Cl)CC2)cs1	tim10-1 inh 49 (no result: PfHsp90 yeast 2) | tim10-1 confirm 44
COc1ccc(CN(C(=O)CN2C(=O)COc3ccccc32)C2CCCC2)c(OC)c1	tim10-1 inh 40 | tim10-1 confirm inactive
O=S(=O)(/N=C(/Sc1ccccc1)c1ccccc1)c1ccccc1	tim10-1 inh 52 | tim10-1 confirm 43
O=C(Nc1c2c(nn1-c1ccccc1)CS(=O)(=O)C2)c1ccc(Br)o1	none (no result: TIM10 inh, PfHsp90 yeast 2, tim10-1 inh, tim23-1 inh)
CCCCC(=O)Nc1ccc(NC(=S)NC(=O)CCCCl)cc1OC	tim10-1 inh 48.0 | tim10-1 confirm 39.0
CCN(CC)C1CC(=O)N(c2cccc(Cl)c2)C1=O (stereo unspecified)	PfHsp90 yeast 2 126, tim10-1 inh 45 | tim10-1 confirm 56
O=S(=O)(c1ccc(Br)cc1)c1nc(-c2ccco2)oc1NCCCn1ccnc1	none
Cc1ccccc1SCC(=O)Nc1cc(C(F)(F)F)ccc1N1CCOCC1	tim10-1 inh 44 | tim10-1 confirm 34
O=C(O)COc1ccc(NC(=O)c2ccc3c(c2)C(=O)N(Cc2ccccc2)C3=O)cc1	none
O=c1c2[nH]c3ccc(F)cc3c2nc2n1CCS2	tim10-1 inh 46 | tim10-1 confirm 40
CCc1ccc(CNc2ccc3c(c2)ncn3C(C)(C)C)cc1	none
COc1ccccc1C(=O)N/C(=C\c1cn(S(=O)(=O)N(C)C)c2ccccc12)C(=O)N1CCN(C)CC1	none (no result: TIM10 inh, PfHsp90 yeast 2, tim10-1 inh, tim23-1 inh)
COc1ccc(NC2CCN(C3CC(=O)N(c4ccc(F)c(Cl)c4)C3=O)CC2)cc1 (stereo unspecified)	PfHsp90 yeast 2 102, tim10-1 inh 54 | tim10-1 confirm 42
CCOc1ccc(C(OC(=O)c2ccco2)C(=O)NCc2ccc(C)cc2)cc1 (stereo unspecified)	tim10-1 inh 43 | tim10-1 confirm inactive
CCN(Cc1ccccc1)S(=O)(=O)c1ccc(C(=O)N(CCCN(C)C)c2nc3cc(C)cc(C)c3s2)cc1	tim10-1 inh 52 (no result: PfHsp90 yeast 2) | tim10-1 confirm inactive
O=C(NCCc1ccccc1)c1ccc(CS(=O)Cc2ccc(Cl)cc2)o1 (stereo unspecified)	none
COc1cc(/C=C/c2nc3ccccc3s2)cc(OC)c1O	tim10-1 inh 44 (no result: PfHsp90 yeast 2) | tim10-1 confirm inactive
COc1cc(Cl)cc2c1Sc1ccccc1/C2=C/CCN(C)C	tim10-1 inh 42 | tim10-1 confirm inactive
COC(=O)c1ccc(CSc2ncnc3sc(C)c(C)c23)o1	tim10-1 inh 46 (no result: PfHsp90 yeast 2) | tim10-1 confirm 37
COc1ccc(S(=O)(=O)N2CCOC23CCN(S(=O)(=O)c2ccc(C)cc2)CC3)cc1	tim10-1 inh 46 | tim10-1 confirm inactive
CC1(C)Cc2ccccc2/C(=C/C(=O)N2CCCCCC2)N1	tim10-1 inh 42.5 | tim10-1 confirm 40.2
CC(=O)N1N=C(c2cccc([N+](=O)[O-])c2)OC1c1ccc(Cl)cc1Cl (stereo unspecified)	tim10-1 inh 40 (no result: PfHsp90 yeast 2) | tim10-1 confirm inactive
Cc1ccccc1C(=O)O/N=C(\N)c1ccc([N+](=O)[O-])cc1	tim10-1 inh 53.0 | tim10-1 confirm 61.9
COc1ccc(C)cc1NC(=S)NNC(=O)c1ccccc1Cl	tim10-1 inh 44 | tim10-1 confirm 48
O=C1N/C(=C/c2ccc(Br)s2)C(=O)N1c1ccccc1	tim10-1 inh 46 | tim10-1 confirm inactive
COC(=O)C1CCN(C2CC(=O)N(c3cc(C)cc(C)c3)C2=O)CC1 (stereo unspecified)	PfHsp90 yeast 2 105, tim10-1 inh 40 | tim10-1 confirm 32
CCn1c(SCc2cccc(C)c2)nnc1-c1ccc(C)cc1	tim10-1 inh 47 (no result: PfHsp90 yeast 2) | tim10-1 confirm 30
O=C(CSCc1ccccc1Cl)NNC(=S)Nc1ccccc1	tim10-1 inh 49 | tim10-1 confirm 43
N#CC1=C(SCC(=O)c2ccccc2)NC2=C(C(=O)CCC2)C1c1ccco1 (stereo unspecified)	tim10-1 inh 49 | tim10-1 confirm inactive
COc1ccc(-n2cc(-c3ccc(Br)cc3)[nH]c2=S)cc1	none
COc1ccc(Cl)cc1NC(=O)CN(C)C(=O)c1ccc(-n2nc(C)cc2C)cc1	none
O=C1CC(N2CCC(Cc3ccccc3)CC2)C(=O)N1CCc1ccccc1 (stereo unspecified)	V-ATPase pH 10, tim10-1 inh 46 | tim10-1 confirm inactive

Screens (PubChem)
